Screening data deposited in PubChem by Pan Lab, Icahn School of Medicine at Mount Sinai.
Only a selection was taken, and hits are over-represented in it overall.
RBX1-CUL1 inh = inhibitors of human ROC1-CUL1 ubiquitin ligase activity | in vitro K48 di-Ub FRET, acceptor:donor ratio, 45 min | 0.6% of 140,000 active | E3 ubiquitin-protein ligase RBX1 (Homo sapiens) + Cullin-1 (Homo sapiens), P62877+Q13616 | inhibition, % at 10 µM; in the data active = inhibition above about 25%
Active calls of the source: *.

Screening COc1ccc(C2C3=C(N=c4s/c(=C/c5ccc(OCc6cccc(C(=O)O)c6)c(OC)c5)c(=O)n42)c2ccccc2CC3)cc1 (stereo unspecified) returned RBX1-CUL1 inh 42.9*.
O=C1NN(c2cccc(Cl)c2)C(=O)/C1=C/c1cc(I)cc(I)c1O was read as RBX1-CUL1 inh 1.2.
`Cc1ccc(NC(=O)CN2C(=O)S/C(=C\c3ccccn3)C2=O)cc1C` gave RBX1-CUL1 inh -0.2.
Cc1ccc(NC(=O)NC2Cc3ccccc3C2)cc1 was read as RBX1-CUL1 inh 7.3.
CC(=O)Nc1ccc2c(c1)OCCOCCOCCOCCO2 was read as RBX1-CUL1 inh 3.5.
For CCOC(=O)c1c(C)sc(-c2c(-c3ccc(OC)c(F)c3)[nH]c3c2c(=O)[nH]c(=O)n3C)c1O the results were RBX1-CUL1 inh 32.0*.
For CCOc1ccccc1NC(=O)Cc1cccc(C)c1 the results were RBX1-CUL1 inh 6.6.
`C=C(C)CN(CC)C(=O)CCc1nnc(C2CCCCC2)o1` gave RBX1-CUL1 inh 1.9.
CNc1ccc(C(=O)N2CCCCC2CCn2cccn2)cn1 (stereo unspecified) was read as RBX1-CUL1 inh -3.9.
N#CC(C=Nc1ccccc1-c1ccccc1)C(=O)NC(=O)Cc1ccccc1 (stereo unspecified) was read as RBX1-CUL1 inh -7.3.
`C=C(C)Cn1c(C(C)(C)O)nc2ccccc21` gave RBX1-CUL1 inh 10.8.
For S=c1[nH]nc(-c2ccccc2)n1-c1ccc(Cl)cc1 the results were RBX1-CUL1 inh -0.4.
`Cn1nnnc1Sc1ccc([N+](=O)[O-])c(Sc2nnnn2C)n1` gave RBX1-CUL1 inh 32.1*.
COc1ccc(C2C3=C(N=c4s/c(=C/c5ccc(O)c([N+](=O)[O-])c5)c(=O)n42)c2ccccc2CC3)cc1 (stereo unspecified) was read as RBX1-CUL1 inh 43.6*.
For Cc1ccc(-c2[nH]nc3c2C(c2ccc(O)c(O)c2)C(C#N)C(=N)O3)cc1 (stereo unspecified) the results were RBX1-CUL1 inh 34.6*.
For Cc1ccccc1C(c1ccccc1)C1C(=O)c2ccccc2C1=O (stereo unspecified) the results were RBX1-CUL1 inh -3.6.
`COc1ccc(C2c3c(n[nH]c3-c3ccc(Cl)c(Cl)c3)OC(=N)C2C#N)c(OC)c1OC` (stereo unspecified) gave RBX1-CUL1 inh -1.7.
Screening COc1cc(C(c2c(C)[nH][nH]c2=O)c2c(C)[nH][nH]c2=O)ccc1OC(=O)c1cccc(C)c1 returned RBX1-CUL1 inh 9.1.
CCN(CC)C(=O)C(C)Sc1cc(C)c2ccccc2n1 (stereo unspecified) was read as RBX1-CUL1 inh -1.4.
`CN(C)/N=c1\sc2ccccc2n1C` gave RBX1-CUL1 inh 2.9.
`O=C1NC(=O)C(=Cc2cc(Cl)c(OCc3ccc(C(=O)O)cc3)c(Cl)c2)C(=O)N1` gave RBX1-CUL1 inh -2.2.
Screening CS(=O)(=O)n1c(Cc2ccccc2)nc2ccccc21 returned RBX1-CUL1 inh 5.5.
Screening CC(C)(C)SCCNC(=O)CN(c1ccc(Cl)c(C(F)(F)F)c1)S(=O)(=O)c1ccccc1 returned RBX1-CUL1 inh 5.3.
For CN(c1ccccc1)c1ccc(/C=C2\C(=O)NN(c3ccccc3)C2=O)cc1 the results were RBX1-CUL1 inh 30.6*.
`Cc1ccc(NC(=O)CN2C(=O)S/C(=C\c3ccc(N4CCOCC4)cc3C)C2=O)c(C)c1` gave RBX1-CUL1 inh -7.2.
COc1ccc(C2CC(C(F)(F)F)n3ncc(C(=O)N4CCCCC4)c3N2)cc1OC (stereo unspecified) was read as RBX1-CUL1 inh 0.5.
`COc1ccc(C2C3=C(N=c4s/c(=C/c5ccc(C(=O)O)cc5)c(=O)n42)c2ccccc2CC3)cc1OC` (stereo unspecified) gave RBX1-CUL1 inh 91.7*.
CCc1cccc(CC)c1NC(=O)COC(C)C was read as RBX1-CUL1 inh 0.4.
Screening COC(=O)c1csc([N+](=O)[O-])c1SCc1ccccc1 returned RBX1-CUL1 inh 7.4.
For O=C(CN1C(=O)CCNC1=O)N1CCC(OCc2ccccc2)CC1 the results were RBX1-CUL1 inh 0.3.
`CC(C)COc1ccccc1NC(=O)OC(C)(C)C` gave RBX1-CUL1 inh -0.5.
For CC(C)(C)NC(=O)c1ccc2c(c1)C(=O)N(C1CCCCC1)C2=O the results were RBX1-CUL1 inh -0.3.
Screening CC(C)Oc1ccc(/C=C2\SC(=O)N(CC(=O)N3CCOCC3)C2=O)cc1 returned RBX1-CUL1 inh -2.6.
`O=C(O)c1cccc(-c2ccc(CNC3CCCC3)o2)c1` gave RBX1-CUL1 inh -6.3.
`CC(C1CCN(C(=O)c2cc(COc3ccccc3)[nH]n2)CC1)N1CCOCC1` (stereo unspecified) gave RBX1-CUL1 inh -5.4.
`Cc1ncc2c(c1-c1noc(COc3ccc(F)c(Cl)c3)n1)CCNC2` gave RBX1-CUL1 inh -2.8.
For N#CC1C(=N)Oc2ccc3ccc(O)cc3c2C1c1ccccc1 (stereo unspecified) the results were RBX1-CUL1 inh -3.0.
`C/C=C(\C)CN1CCOc2ccc(C(C)(O)COc3ccccc3)cc2C1` (stereo unspecified) gave RBX1-CUL1 inh 2.2.
